Laboratory results taken from PubChem BioAssay (NCATS).
A number with no mark means an inactive call. Inconclusive results are not listed. Where a call stands in place of a potency, no number is given. Active and inactive are the calls of the source. Unless noted, calls follow the shape of the dose curve; as a rule, active = well fitted curve in the direction sought with a large enough effect; inconclusive = small, poorly fitted or top-dose-only effect, or another doubt; inactive = no such curve, though single readings can be large; an effect the other way counts as inactive or inconclusive.

Columns and labels:
[1] = target: Cytochrome P450 3A4 (Homo sapiens) (UniProt P08684); assay: qHTS Assay for Activators of Cytochrome P450 3A4 (AID 885); also: nearly all actives have a fitted effect of over 65% in size
Cytochrome P450 3A4 (Homo sapiens), sequence (P08684 whole entry, looked up): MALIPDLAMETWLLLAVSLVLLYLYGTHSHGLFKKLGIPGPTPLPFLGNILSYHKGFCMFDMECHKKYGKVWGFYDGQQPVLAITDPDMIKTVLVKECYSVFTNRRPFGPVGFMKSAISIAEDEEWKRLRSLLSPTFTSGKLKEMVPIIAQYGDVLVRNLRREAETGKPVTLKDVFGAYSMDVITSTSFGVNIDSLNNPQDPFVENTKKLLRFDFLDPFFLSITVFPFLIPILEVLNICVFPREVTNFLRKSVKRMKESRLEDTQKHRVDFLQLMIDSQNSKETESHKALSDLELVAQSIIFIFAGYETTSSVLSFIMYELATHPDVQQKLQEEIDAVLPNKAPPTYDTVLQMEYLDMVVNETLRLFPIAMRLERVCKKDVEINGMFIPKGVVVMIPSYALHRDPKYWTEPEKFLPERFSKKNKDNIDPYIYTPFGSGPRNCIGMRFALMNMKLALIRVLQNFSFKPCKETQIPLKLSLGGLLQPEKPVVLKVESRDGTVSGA
Outline: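 Human CYP3A4 (20 nM) with Luciferin-PPXE at 25 uM (its KM) in 200 mM KPO4; 10 min compound preincubation, then NADPH regeneration and 60 min reaction at RT. Luciferin read by luminescence; normalized to 57 uM ketoconazole full inhibition.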

[2] = target: Alpha-galactosidase (Coffea arabica) (UniProt Q42656); assay: Counterscreen for Glucocerebrosidase Inhibitors: qHTS Assay for Coffee Bean alpha-Galactosidase at pH 4.5 (AID 957); also: series mostly up to about 77 µM
Alpha-galactosidase (Coffea arabica), sequence (Q42656 whole entry, looked up): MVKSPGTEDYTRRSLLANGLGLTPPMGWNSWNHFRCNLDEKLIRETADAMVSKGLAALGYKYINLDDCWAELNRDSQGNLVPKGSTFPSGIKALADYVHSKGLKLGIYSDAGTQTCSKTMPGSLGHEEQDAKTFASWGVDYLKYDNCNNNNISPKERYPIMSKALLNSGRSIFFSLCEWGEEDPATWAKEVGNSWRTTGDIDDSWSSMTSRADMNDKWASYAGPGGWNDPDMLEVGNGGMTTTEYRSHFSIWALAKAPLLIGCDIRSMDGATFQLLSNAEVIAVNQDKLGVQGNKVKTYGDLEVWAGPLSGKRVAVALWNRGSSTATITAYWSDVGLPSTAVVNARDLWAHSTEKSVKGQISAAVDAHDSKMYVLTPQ
Outline: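 Coffee bean enzyme (2 nM) with 80 uM 4-methylumbelliferyl alpha-D-galactopyranoside in 50 mM citric acid, 0.005% Tween-20, pH 4.5, 20 min at room temperature; compounds 0.7 nM–77 uM. Stopped at pH 10, fluorescence 365/440 nm; AC50 from Hill fits.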

[3] = target: Alpha-galactosidase (Coffea arabica) (UniProt Q42656); assay: Counterscreen for Glucocerebrosidase Inhibitors: qHTS Assay for Coffee Bean alpha-Galactosidase at pH 5.9 (AID 998)
Outline: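 Green coffee bean enzyme (2 nM) with 4-methylumbelliferyl alpha-D-galactopyranoside (80 uM) in 50 mM citric acid, 0.005% Tween-20, pH 5.9, 20 min at room temperature; compounds 0.7 nM–77 uM. Stopped at pH 10, fluorescence Ex365/Em440; Hill-fit AC50.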

[4] = target: Cytochrome P450 2D6 (Homo sapiens) (UniProt P10635); assay: qHTS Assay for Inhibitors and Substrates of Cytochrome P450 2D6 (AID 891); also: nearly all actives have a fitted effect of over 60% in size; also: potency is read from the fitted curve at half-maximal effect;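 as to activity change, negative = inhibition: luciferin methyl ether substrate demethylated by CYP2D6 with NADPH regeneration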
Cytochrome P450 2D6 (Homo sapiens), sequence (P10635 whole entry, looked up): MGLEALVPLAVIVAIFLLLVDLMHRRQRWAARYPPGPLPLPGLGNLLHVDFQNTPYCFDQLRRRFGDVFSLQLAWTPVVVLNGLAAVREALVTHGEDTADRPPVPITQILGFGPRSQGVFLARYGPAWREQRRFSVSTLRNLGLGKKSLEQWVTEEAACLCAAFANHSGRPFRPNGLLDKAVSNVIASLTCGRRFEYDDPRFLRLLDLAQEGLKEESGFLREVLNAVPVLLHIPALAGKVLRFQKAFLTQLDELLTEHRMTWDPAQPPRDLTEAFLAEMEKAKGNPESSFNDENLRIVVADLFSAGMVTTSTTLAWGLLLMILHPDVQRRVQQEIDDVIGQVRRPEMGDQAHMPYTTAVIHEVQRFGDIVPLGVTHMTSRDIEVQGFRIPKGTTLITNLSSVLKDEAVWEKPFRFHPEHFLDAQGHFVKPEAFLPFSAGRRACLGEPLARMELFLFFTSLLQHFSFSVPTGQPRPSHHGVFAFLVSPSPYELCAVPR
Outline: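 Human CYP2D6 (5 nM) with 30 uM Luciferin-ME EGE (at Km) in 100 mM KPO4, compound preincubated 10 min, then NADPH regeneration system for 60 min at room temperature. Luciferin read by luminescence; normalized to 1.43 uM quinidine.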

[5] = qHTS Assay for Identification of Small Molecule Antagonists for NFkB Signaling Pathway (AID 895; active = well fitted inhibition curve with a large enough effect in the signal ratio, with a control signal flat, not every such curve was filed as active; the % refers to the signal ratio; also: potency is read from the fitted curve at half-maximal effect)
Outline: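 ME-180 NFkB-bla cells (beta-lactamase under NFkB response element), plated overnight, treated with compound then 10 pM TNF alpha (about EC50) for 5 hrs at 37 C. LiveBLAzer FRET read at 460/530 nm emission, 405 nm excitation.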

[6] = target: Muscarinic acetylcholine receptor M1 (Rattus norvegicus) (UniProt P08482); assay: qHTS Assay for Antagonists of Acetylcholine Muscarinic M1 Receptor: Kinetic Measurement of Intracellular Calcium Response (AID 943); also: potency is read from the fitted curve at half-maximal effect; nearly all actives have a fitted effect of over 75% in size
Muscarinic acetylcholine receptor M1 (Rattus norvegicus), sequence (P08482 whole entry, looked up): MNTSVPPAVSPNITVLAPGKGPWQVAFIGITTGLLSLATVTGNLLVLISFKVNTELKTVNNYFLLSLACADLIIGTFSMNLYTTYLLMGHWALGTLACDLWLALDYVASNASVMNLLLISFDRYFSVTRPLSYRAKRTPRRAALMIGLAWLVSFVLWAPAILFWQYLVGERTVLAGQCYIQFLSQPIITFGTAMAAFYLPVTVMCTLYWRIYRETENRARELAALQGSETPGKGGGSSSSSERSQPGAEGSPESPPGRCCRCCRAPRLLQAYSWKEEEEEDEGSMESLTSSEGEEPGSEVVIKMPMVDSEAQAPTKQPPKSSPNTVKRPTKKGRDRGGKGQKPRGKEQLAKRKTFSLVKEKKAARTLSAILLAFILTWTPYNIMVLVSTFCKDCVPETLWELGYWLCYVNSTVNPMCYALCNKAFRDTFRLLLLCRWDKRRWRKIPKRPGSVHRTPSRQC
Outline: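 CHO cells expressing rat M1 receptor, Fluo-4 loaded, preincubated 10 min with compound, then stimulated with EC80 carbachol (100 nM final). Kinetic calcium fluorescence over 4 min; response taken as peak over basal signal.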

[7] = Confirmation and Secondary Assay for Modulators of Hemoglobin Beta Chain Splicing at IVS2 654 locus (AID 910);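 also: HeLa cells stably carrying EGFP split by mutant beta-globin IVS2-654 intron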
Outline: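 HeLa cells stably expressing EGFP interrupted by β-globin IVS2-654 intron, seeded overnight in Opti-MEM/2% FCS, then treated 2 days at 37 °C. Restored splicing read as total peak GFP intensity per well by laser scanning cytometry (488 nm excitation, 500–520 nm emission); 500 nM antisense PNA as control.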

[8] = Confirmation and Secondary Assay for Modulators of Hemoglobin Beta Chain Splicing at IVS2 705 locus (AID 930);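 also: HeLa cells stably expressing the EGFP-705 splicing reporter; series mostly up to about 46 µM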
Outline: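 HeLa cells stably carrying EGFP interrupted by mutant beta-globin IVS2-705 intron (CMV-driven) were seeded at 500 cells/well, treated next day with compound for 2 days at 37C; corrected splicing restores EGFP, read as total peak GFP intensity per well.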

[9] = target: Cytochrome P450 2C19 (Homo sapiens) (UniProt P33261); assay: qHTS Assay for Inhibitors and Substrates of Cytochrome P450 2C19 (AID 899); also: nearly all actives have a fitted effect of over 60% in size
Cytochrome P450 2C19 (Homo sapiens), sequence (P33261 whole entry, looked up): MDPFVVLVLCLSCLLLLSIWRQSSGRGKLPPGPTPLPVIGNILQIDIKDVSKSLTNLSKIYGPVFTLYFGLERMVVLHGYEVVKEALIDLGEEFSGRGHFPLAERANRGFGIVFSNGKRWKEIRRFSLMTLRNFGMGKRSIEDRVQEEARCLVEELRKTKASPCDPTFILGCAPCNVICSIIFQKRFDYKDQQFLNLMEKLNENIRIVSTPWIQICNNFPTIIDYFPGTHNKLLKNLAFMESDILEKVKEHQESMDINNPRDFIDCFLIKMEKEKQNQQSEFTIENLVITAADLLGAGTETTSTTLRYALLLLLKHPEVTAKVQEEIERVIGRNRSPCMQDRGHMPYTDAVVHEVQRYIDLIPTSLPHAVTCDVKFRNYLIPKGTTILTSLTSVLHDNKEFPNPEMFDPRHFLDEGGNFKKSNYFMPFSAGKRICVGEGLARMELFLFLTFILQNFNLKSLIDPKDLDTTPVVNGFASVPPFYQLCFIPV
Outline: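 5 nM human CYP2C19 with 10uM Luciferin-H EGE (at KM) in 50mM KPO4, compound preincubated 10 min at 37C, then NADPH regeneration for 60 min at 37C. Luciferin read by luminescence after detection reagent; normalized to 57uM ketoconazole as full inhibition.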

SMILES: O=c1[nH]c(=O)n([C@H]2C[C@H](O)[C@H](CO)O2)cc1/C=C\Br
- Potency [1]: inactive
- outcome [2]: inactive
- outcome [3]: inactive

SMILES: CC(=O)OC1CCC2C3CCc4cc(O)ccc4C3CCC12C (stereo unspecified)
- Potency [1]: inactive

SMILES: O[Si@](CCCN1CCCCC1)(c1ccc(F)cc1)C1CCCCC1
- Potency [1]: inactive
- Potency [4]: 0.501 µM (active)
- outcome [2]: inactive
- outcome [3]: inactive

SMILES: CN1[C@@H](CC(=O)c2ccccc2)CCC[C@@H]1C[C@@H](O)c1ccccc1
- Potency [5]: 12.6 µM [stimulated with 10 pM TNF alpha] (active)
- Potency [6]: 5.62 µM (active)
- outcome [2]: inactive
- outcome [3]: inactive

SMILES: CCC1=C(C[C@H]2NCCc3ccccc32)C[C@@H]2c3cc(OC)c(OC)cc3CCN2C1
- Potency [4]: 2.51 µM (active)

SMILES: O=C(C[n+]1ccc2ccccc2c1)c1ccc2ccc3ccccc3c2c1
- Potency [4]: 0.794 µM (active)

SMILES: COc1cc2ccc(=O)oc2c2ccoc12
- Potency [1]: inactive
- Potency [7]: inactive
- outcome [8]: inactive

SMILES: CC(C)(C)c1ccc(OC(=O)Nc2ccc(O)c(C(=O)O)c2)cc1
- activity change, negative = inhibition [4]: 22.6% [at 11.4 µM]

SMILES: CCC(C(=O)C(C)C(O)C(C)CCc1ccc(C)c(O)c1C(=O)O)C1OC(CC)(C2CC[C@@](O)(CC)C(C)O2)CC1C (stereo partly specified)
- Potency [1]: inactive

SMILES: COC(=O)[C@]1(C)CC[C@@]2(C)CC[C@@]3(C)C4=CCc5c(cc(O)c(O)c5C)[C@]4(C)CC[C@@]3(C)C2C1 (stereo partly specified)
- Potency [1]: inactive
- Potency [7]: inactive
- outcome [8]: inactive

SMILES: CC(=O)[C@@H]1CC[C@@H]2[C@@H]3CC=C4C[C@H](OS(=O)(=O)O)CC[C@@]4(C)[C@H]3CC[C@]21C
- Potency [1]: inactive
- outcome [2]: inactive
- outcome [3]: inactive

SMILES: O[C@@H]1[C@@H]2c3cc4c(cc3CN3CCC(=C[C@@H]1O)[C@H]23)OCO4
- Potency [4]: 3.98 µM (active)

SMILES: CCc1cc2c(nc1CC)CCN(CC/C(C)=N/OC)C2
- activity change, positive = activation [1]: -38.7% [at 11.4 µM]

SMILES: CC(C)c1cccc(O)c(=O)c1
- Potency [1]: inactive

SMILES: C[C@@]12CC[C@H]3[C@H](CC=C4C[C@@H](O)CC[C@@]43C)[C@@H]1CC[C@@H]2N(CCO)CCO
- activity, negative = inhibition [9]: 79.2% [at 11.4 µM]

SMILES: CCCCCCCCCCCCCCCC(=O)NC[C@@H](COP(=O)([O-])OCC[N+](C)(C)C)OCC
- outcome [2]: inactive
- outcome [3]: inactive
